Reference: publication PMC5540273 (PLoS ONE, 2017)

Assays:
Conditions in all cases: concentration: 1 μM, replicates: in singlicate; n = 1
PDPK1 = test system: PDPK1
PFTAIRE2 = test system: PFTAIRE2
PFTK1 = test system: T1, PFTK1
T1 construct: gene CDK14

PHKG1 = test system: PHKG1
PHKG2 = test system: PHKG2
PIK3C2B = test system: PIK3C2B
PIK3C2G = test system: PIK3C2G
PIK3CA = test system: PIK3CA
PIK3CB = test system: PIK3CB
PIK3CD = test system: PIK3CD
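Further: KINOMEscan kinase panel screen.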

| Structure (SMILES) | %Inh (PDPK1) | %Inh (PFTAIRE2) | %Inh (PFTK1) | %Inh (PHKG1) | %Inh (PHKG2) | %Inh (PIK3C2B) | %Inh (PIK3C2G) | %Inh (PIK3CA) | %Inh (PIK3CB) | %Inh (PIK3CD) |
| --- | --- | --- | --- | --- | --- | --- | --- | --- | --- | --- |
| CCC(=O)c1c(-c2ccccc2)c2cc(Cl)ccc2c(=O)n1Cc1cc(S(C)(=O)=O)n(CCC(C)(C)O)n1 | 0% | 0% | 12% | 18% | 0% | 41% | 52% | 32% | 26% | 36% |
| COc1cc2ncn(-c3cc(OCc4ccncc4)c(C(N)=O)s3)c2cc1OC [GSK336313] | 0% | 27% | 16% | 0% | 0% | 0% | 0% | 1% | 0% | 0% |
| COC(=O)c1c(-c2ccccc2)c2cc(C)ccc2c(=O)n1Cc1ccccc1 | 0% | 0% | 2% | 0% | 15% | 0% | 0% | 0% | 0% | 0% |
| CN(C)c1cc(-c2ccc3c(N)n[nH]c3c2)nc(N)n1 [GSK2219329] |  | 0% | 11% | 0% | 0% | 0% | 0% | 0% | 0% | 0% |
